Results filed as inconclusive are left out. Calls of active or inactive are those of the source. Unless noted, the call rests on the fitted dose curve; in most records, active means well fitted curve in the direction sought with a large enough effect; inconclusive means small, poorly fitted or top-dose-only effect, or another doubt; inactive means no such curve, though single readings can be large; an effect the other way counts as inactive or inconclusive.
Tests used:
[1] = AP1 Signaling Pathway (AID 357; active means well fitted curve in either direction with a large enough effect, not every such curve was filed as active; further: on the % scale 0 is the no-effect control and ±100 the full control effect); details: ME-180 AP-1-bla reporter, EGF-induced, beta-lactamase ratio, 5 h; at 7.69 µM (top of the series) unless noted
How it was run: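 Titration-series screen for positive or negative modulators of EC50 EGF-induced signaling in ME-180 cells carrying an AP-1-driven beta-lactamase reporter. After 5 hours at 37 degrees Celsius, CCF4 460nm/530nm emission ratio gave %Activity; AC50 values derived.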

[2] = molecular target: Cytochrome P450 1A2 (Homo sapiens) (UniProt P05177); assay: p450-cyp1a2 (AID 410; calls by dose curve; further: potency means the concentration at half of the fitted maximal effect)
Cytochrome P450 1A2 (Homo sapiens), sequence (P05177 whole entry, looked up): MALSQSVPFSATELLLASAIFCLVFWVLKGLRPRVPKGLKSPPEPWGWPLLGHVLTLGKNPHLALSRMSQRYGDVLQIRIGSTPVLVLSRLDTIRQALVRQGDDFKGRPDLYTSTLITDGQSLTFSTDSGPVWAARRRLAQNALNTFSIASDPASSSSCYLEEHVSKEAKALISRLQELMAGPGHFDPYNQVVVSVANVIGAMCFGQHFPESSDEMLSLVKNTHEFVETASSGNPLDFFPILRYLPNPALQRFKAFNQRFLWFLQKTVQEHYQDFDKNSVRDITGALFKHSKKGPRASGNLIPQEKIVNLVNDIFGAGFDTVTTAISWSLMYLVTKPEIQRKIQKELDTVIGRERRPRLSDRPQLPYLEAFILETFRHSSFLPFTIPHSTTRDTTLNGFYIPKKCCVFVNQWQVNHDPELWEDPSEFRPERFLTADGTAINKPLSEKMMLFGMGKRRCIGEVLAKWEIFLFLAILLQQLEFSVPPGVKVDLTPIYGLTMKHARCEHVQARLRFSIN
How it was run: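 20nM CYP1A2, 100uM Luciferin-ME (=Km), 100mM KPO4; cpd 10 min RT; +NADPH regen, 60 min RT; stop/detect 20 min; luminescence. Normalized to furafylline 57 uM = full inhibition.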

[3] = NFAT Signaling Pathway (AID 444; active means well fitted curve in either direction with a large enough effect, not every such curve was filed as active;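 further: carbachol stimulus at about its EC50 of 1 µM final; on the % scale 0 is the no-effect control and ±100 the full control effect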); details: Jurkat NFAT-bla M1, carbachol, beta-lactamase ratio, 5 h; at 7.69 µM (top of the series) unless noted
How it was run: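 Read-out: CCF4 FRET ratio (460 nm/530 nm) after 1 h RT dye loading, used for %activity and AC50 from titration series. Cells: Jurkat NFAT-β-lactamase/M1 line, treated with compound plus 1 uM carbachol for 5 h, 37 °C.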

[4] = Stat Signaling Pathway (AID 446; active means well fitted curve in either direction with a large enough effect, not every such curve was filed as active;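 further: ME-180 cervical cancer cells given 40 pM IL-6 alongside compound; SIE-controlled beta-lactamase reporter measured as 460/530 nm FRET emission ratio; on the % scale 0 is the no-effect control and ±100 the full control effect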); details: ME-180 SIE beta-lactamase reporter, IL-6 stimulated, 5 h; at 7.69 µM (top of the series) unless noted
How it was run: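 Compound effects on IL-6-induced STAT reporter activity were measured in ME-180 cells. After overnight culture, cells were co-treated with 40 pM IL-6 for 5 hrs before beta-lactamase substrate loading at room temperature.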

[5] = molecular target: Glucocorticoid receptor (Homo sapiens) (UniProt P04150); assay: GR-GFP Redistribution (AID 450;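 active means compounds whose dose series gives a full or clear partial fitted curve of increased nuclear translocation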; further: potency means the concentration at half of the fitted maximal effect); details: U2OS GR-GFP nuclear translocation, laser cytometry, 2 h
Glucocorticoid receptor (Homo sapiens), sequence (P04150 whole entry, looked up, the tested form may be a part): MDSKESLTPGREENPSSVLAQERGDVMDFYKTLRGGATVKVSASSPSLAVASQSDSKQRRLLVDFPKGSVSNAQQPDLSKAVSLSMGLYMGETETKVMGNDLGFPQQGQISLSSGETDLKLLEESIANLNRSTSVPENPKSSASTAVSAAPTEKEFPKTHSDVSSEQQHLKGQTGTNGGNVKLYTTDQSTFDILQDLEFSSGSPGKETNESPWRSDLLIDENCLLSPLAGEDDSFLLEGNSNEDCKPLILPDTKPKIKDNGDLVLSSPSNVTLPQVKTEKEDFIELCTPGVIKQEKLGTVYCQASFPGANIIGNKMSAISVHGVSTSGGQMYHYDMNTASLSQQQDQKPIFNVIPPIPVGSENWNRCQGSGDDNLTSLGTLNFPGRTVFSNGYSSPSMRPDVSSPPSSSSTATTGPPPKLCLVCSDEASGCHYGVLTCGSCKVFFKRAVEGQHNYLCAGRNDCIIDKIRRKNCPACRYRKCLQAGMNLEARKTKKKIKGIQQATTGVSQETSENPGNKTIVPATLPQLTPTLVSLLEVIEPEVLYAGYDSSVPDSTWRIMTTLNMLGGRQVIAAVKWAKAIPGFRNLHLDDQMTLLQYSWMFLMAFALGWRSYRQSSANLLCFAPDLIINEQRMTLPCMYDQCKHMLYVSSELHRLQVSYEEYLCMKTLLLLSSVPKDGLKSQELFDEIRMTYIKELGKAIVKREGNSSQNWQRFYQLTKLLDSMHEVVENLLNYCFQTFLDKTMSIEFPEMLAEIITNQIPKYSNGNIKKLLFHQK

[6] = molecular target: Glucocorticoid receptor (Homo sapiens) (UniProt P04150); assay: GR-EFC Redistribution (AID 451; calls by dose curve; further: potency means the concentration at half of the fitted maximal effect); details: CHO-K1 GR-EFC translocation, beta-gal luminescence, 2 h
How it was run: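 Translocation of GR-ED fusion to nuclear EA restores b-gal, read by luminescence after 1 h room-temperature detection. Engineered CHO-K1 biosensor cells, 1,000/well, exposed 2 h at 37 C to titrations up to 46 uM final.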

[7] = molecular target: Mitogen-activated protein kinase 10 (Mus musculus) (UniProt Q61831); assay: JNK3 AlphaScreen Assay (AID 530; active means well fitted curve in either direction with a large enough effect, not every such curve was filed as active;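 further: kinase came from lysate of stimulated human HepG2 cells; signal reports phosphorylation of biotinylated GST-cJun 1-79 at Ser73 with 10 µM ATP; on the % scale 0 is the no-effect control and ±100 the full control effect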)
How it was run: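 Kinase buffer: 20 mM Tris-HCl pH 7.6, 10 mM MgCl2, 1 mM DTT, 0.1 mM Na3VO4, 0.01% Tween-20; ATP 10 uM. Substrate biotin-GST-cJun(1-79), enzyme from activated HepG2 lysates. Detection by Ser73 phospho-antibody AlphaScreen.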

[8] = molecular target: 3',5'-cyclic-AMP phosphodiesterase 4B (Homo sapiens) (UniProt Q07343); assay: qHTS Assay for Inhibitors of PDE-IV (AID 607; active means well fitted activation curve with a large enough effect in the main read-out, with a control signal flat, not every such curve was filed as active; further: % of control where 0% means no effect)
3',5'-cyclic-AMP phosphodiesterase 4B (Homo sapiens), sequence (Q07343 whole entry, looked up): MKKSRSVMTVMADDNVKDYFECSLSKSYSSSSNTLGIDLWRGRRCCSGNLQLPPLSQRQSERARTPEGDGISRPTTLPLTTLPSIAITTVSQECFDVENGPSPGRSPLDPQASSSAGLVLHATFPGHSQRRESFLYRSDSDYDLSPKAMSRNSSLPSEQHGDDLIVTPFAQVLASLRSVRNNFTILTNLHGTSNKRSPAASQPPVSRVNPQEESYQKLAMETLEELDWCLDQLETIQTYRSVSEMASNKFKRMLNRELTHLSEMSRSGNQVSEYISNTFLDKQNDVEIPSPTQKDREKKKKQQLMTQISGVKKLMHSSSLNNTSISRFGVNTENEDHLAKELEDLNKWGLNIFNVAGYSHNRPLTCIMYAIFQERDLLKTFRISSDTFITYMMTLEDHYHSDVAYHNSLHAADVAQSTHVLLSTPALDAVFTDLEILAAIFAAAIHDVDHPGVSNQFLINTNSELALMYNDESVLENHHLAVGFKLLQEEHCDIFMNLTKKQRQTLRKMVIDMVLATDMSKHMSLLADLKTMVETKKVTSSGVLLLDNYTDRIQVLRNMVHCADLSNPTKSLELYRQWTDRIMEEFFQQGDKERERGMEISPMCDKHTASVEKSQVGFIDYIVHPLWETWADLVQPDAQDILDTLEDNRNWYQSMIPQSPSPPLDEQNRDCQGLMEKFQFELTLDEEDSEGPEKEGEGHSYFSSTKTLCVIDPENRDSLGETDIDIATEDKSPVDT
How it was run: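 ACTOne HEK293 cells carry a modified cAMP-gated CNG channel and express endogenous PDE4; plated 1000 cells/well, compounds up to 22.9 uM final. Membrane-potential dye fluorescence (ex 535/em 590) was read; parental cells received 10 uM forskolin + 100 uM RO 20-1724.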

[9] = qHTS Assay for Lipid Storage Modulators (AID 1519; calls by dose curve); details: Drosophila S3 cells, BODIPY lipid droplet/cell ratio, laser cytometry, cells loaded with oleic acid; for activity change, negative = inhibition: at 57.5 µM (top of the series)
How it was run: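 Cells seeded at 5,000 per well were treated with compounds over a concentration series and loaded with oleic acid (400 uM, as added). Lipid droplet fluorescence (488 nm excitation, 500-530 nm channel) was read by laser-scanning cytometry and normalized to 20 uM Triacsin C.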

[10] = molecular target: Dual specificity protein kinase CLK4 (Homo sapiens) (UniProt Q9HAZ1); assay: qHTS Assay for Inhibitors of CDC-like Kinase 4 (Kinase-Glo Assay) (AID 1770); further: on the % scale 0 is the no-effect control and ±100 the full control effect; nearly all actives have a fitted effect of over 65% in size
Dual specificity protein kinase CLK4 (Homo sapiens), sequence (Q9HAZ1 whole entry, looked up): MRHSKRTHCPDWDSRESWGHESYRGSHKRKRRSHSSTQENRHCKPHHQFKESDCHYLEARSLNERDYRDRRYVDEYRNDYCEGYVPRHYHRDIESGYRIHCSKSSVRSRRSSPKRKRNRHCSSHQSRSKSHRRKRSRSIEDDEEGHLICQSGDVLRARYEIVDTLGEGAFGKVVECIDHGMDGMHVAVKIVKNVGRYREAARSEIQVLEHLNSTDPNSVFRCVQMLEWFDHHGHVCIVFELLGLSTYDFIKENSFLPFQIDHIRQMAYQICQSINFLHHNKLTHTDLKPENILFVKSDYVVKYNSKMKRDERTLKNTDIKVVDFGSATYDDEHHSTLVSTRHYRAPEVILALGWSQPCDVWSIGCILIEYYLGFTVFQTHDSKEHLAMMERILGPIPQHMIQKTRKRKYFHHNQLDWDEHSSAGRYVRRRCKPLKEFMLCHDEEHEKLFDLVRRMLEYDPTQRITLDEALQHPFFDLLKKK
How it was run: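 Recombinant human Clk4 (25 nM) phosphorylated RS repeat peptide (100 uM) with 1 uM ATP in Tris pH 7.5/MgCl2/EGTA/DTT/Triton buffer for 4.5 h at room temperature. Residual ATP was quantified by Kinase-Glo luciferase luminescence.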

[11] = molecular target: Dual specificity protein kinase CLK4 (Homo sapiens) (UniProt Q9HAZ1); assay: qHTS Assay for Inhibitors of CDC-like Kinase 4 (ADP-Glo Assay) (AID 1771); further: nearly all actives have a fitted effect of over 70% in size; further: potency means the concentration at half of the fitted maximal effect
How it was run: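 25 nM Clk4, 100 uM RS peptide, 1 uM ATP (final); 2 mM MgCl2, 0.5 mM EGTA, 2.5 mM DTT, 0.01% Triton X-100; 1 hr RT. ADP-Glo readout: ATP depletion 45 min, conversion/luciferase 30 min, luminescence.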

[12] = molecular target: Dual specificity protein kinase CLK4 (Homo sapiens) (UniProt Q9HAZ1); assay: qHTS Assay for Inhibitors of CDC-like Kinase 4 (ADP-FP Assay) (AID 1795); further: nearly all actives have a fitted effect of over 60% in size; further: potency means the concentration at half of the fitted maximal effect
How it was run: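 Recombinant human Clk4 (6.25 nM) phosphorylated RS repeat peptide (100 uM) with 1 uM ATP in Tris pH 7.5/MgCl2/EGTA/DTT/Triton buffer for one hour. ADP was quantified by Transcreener competitive fluorescence polarization against an ADP calibration curve.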

[13] = Counterscreen qHTS for small molecule stabilizers of the endoplasmic reticulum resident proteome: GLuc-NoTag assay (AID 1508627);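 further: SH-SY5Y cells given compound then 100 nM thapsigargin to empty ER calcium; 0% = thapsigargin alone and -100% = DMSO vehicle control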
How it was run: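 Counterscreen line: SH-SY5Y-GLuc-NoTag cells, treated with compound 19 hr before a 4 hr, 100 nM thapsigargin calcium depletion. Secreted Gaussia luciferase in the medium was measured by luminescence after coelenterazine was added (0.07x final), with cells unlysed.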

[14] = molecular target: Cytochrome P450 3A4 (Homo sapiens) (UniProt P08684); assay: qHTS Assay for Inhibitors and Substrates of Cytochrome P450 3A4 (AID 884); further: potency means the concentration at half of the fitted maximal effect; nearly all actives have a fitted effect of over 50% in size
Cytochrome P450 3A4 (Homo sapiens), sequence (P08684 whole entry, looked up): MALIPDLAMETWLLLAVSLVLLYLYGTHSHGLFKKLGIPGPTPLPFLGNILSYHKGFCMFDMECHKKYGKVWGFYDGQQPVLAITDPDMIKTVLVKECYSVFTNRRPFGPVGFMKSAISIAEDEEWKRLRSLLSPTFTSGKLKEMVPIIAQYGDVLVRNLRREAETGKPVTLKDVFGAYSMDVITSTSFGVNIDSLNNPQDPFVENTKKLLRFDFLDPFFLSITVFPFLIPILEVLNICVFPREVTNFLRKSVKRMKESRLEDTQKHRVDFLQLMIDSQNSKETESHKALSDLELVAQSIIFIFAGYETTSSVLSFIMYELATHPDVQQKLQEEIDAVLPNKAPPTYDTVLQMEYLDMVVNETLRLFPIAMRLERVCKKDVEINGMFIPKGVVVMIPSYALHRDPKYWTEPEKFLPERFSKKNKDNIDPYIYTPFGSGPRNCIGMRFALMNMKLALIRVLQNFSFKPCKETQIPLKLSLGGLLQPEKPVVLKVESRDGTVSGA
How it was run: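 Luminescent readout of luciferin produced by CYP3A4 (20 nM) dealkylation of Luciferin-PPXE, 25 uM (its KM). NADPH-driven reaction ran 60 min at RT after 10 min compound preincubation; data scaled to 57 uM ketoconazole as 100% inhibition.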

[15] = molecular target: Cytochrome P450 3A4 (Homo sapiens) (UniProt P08684); assay: qHTS Assay for Activators of Cytochrome P450 3A4 (AID 885); further: nearly all actives have a fitted effect of over 65% in size
How it was run: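 CYP3A4 activity: Luciferin-PPXE O-dealkylation, 25uM substrate, 200mM KPO4, RT throughout. Read-out is luciferase luminescence; higher values reflect activation.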

[16] = molecular target: Ubiquitin carboxyl-terminal hydrolase 1 (Homo sapiens) (UniProt O94782); assay: Inhibitors of USP1/UAF1: Pilot qHTS (AID 504865);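 further: rhodamine fluorescence freed from ubiquitin-rhodamine substrate followed over time; top concentration of the series differs between compounds; on the % scale 0 is the no-effect control and ±100 the full control effect; nearly all actives have a fitted effect of over 35% in size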
Ubiquitin carboxyl-terminal hydrolase 1 (Homo sapiens), sequence (O94782 whole entry, looked up): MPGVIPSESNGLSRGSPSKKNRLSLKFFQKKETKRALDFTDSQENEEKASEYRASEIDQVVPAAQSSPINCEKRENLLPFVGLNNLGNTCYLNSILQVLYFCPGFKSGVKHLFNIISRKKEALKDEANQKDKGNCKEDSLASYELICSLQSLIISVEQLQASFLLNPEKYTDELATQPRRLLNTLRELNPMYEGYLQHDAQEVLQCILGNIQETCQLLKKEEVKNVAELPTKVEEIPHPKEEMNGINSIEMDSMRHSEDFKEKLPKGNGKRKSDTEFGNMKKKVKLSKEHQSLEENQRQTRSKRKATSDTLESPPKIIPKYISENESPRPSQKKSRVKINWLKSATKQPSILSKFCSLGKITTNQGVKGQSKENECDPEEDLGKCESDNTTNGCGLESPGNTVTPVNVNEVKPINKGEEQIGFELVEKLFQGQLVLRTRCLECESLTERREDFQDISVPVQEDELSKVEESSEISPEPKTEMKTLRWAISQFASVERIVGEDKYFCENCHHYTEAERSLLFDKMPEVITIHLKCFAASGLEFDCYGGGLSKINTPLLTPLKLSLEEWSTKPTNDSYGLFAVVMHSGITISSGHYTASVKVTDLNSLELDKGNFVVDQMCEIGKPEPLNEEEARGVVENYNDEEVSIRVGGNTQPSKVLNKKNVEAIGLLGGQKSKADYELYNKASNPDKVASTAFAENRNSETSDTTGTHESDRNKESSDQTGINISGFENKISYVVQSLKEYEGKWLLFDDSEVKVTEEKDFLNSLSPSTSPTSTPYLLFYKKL
How it was run: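 USP1/UAF1 complex (1nM) preincubated with compound 15 min at room temperature, then Ub-Rho substrate (150nM final) added. Fluorescence read kinetically at 480/540 nm, 6 reads every 60 seconds. Buffer: 50mM HEPES pH 7.8, 0.5mM EDTA, 0.1 mg/ml BSA, 1mM TCEP, 0.01% Tween-20.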

[17] = Confirmatory qHTS for small molecule stabilizers of the endoplasmic reticulum resident proteome: Secreted ER Calcium Modulated Protein (SERCaMP) assay (AID 1508628); further: nearly all actives have a fitted effect of over 40% in size; further: potency means the concentration at half of the fitted maximal effect
How it was run: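 GLuc-SERCaMP-expressing SH-SY5Y cells, pretreated 16 h with compound, are challenged with thapsigargin to empty ER calcium stores; after 4 h, coelenterazine is added directly to the medium and luminescence is imaged.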

[18] = molecular target: Lysosomal acid glucosylceramidase (Homo sapiens) (UniProt P04062); assay: Glucocerebrosidase-p2 (AID 348; in the data active means potency below about 10 µM; further: potency means the concentration at half of the fitted maximal effect); details: purified GBA, blue fluorogenic substrate, 40 min
Lysosomal acid glucosylceramidase (Homo sapiens), sequence (P04062 whole entry, looked up): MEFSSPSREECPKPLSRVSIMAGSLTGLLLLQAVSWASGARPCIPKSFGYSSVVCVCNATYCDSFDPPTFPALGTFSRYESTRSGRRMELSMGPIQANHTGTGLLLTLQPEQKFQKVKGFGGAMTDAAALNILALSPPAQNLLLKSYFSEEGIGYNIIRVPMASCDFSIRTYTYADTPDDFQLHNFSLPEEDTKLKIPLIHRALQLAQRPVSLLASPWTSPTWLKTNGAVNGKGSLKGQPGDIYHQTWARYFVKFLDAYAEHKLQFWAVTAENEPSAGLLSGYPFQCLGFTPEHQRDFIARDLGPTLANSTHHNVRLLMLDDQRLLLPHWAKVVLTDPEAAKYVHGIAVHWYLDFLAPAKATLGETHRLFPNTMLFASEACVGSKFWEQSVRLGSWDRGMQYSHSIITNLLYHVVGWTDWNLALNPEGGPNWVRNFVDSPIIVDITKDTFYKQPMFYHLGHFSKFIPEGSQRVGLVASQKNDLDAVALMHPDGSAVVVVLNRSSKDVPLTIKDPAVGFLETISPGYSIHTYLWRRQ
How it was run: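 Normal human glucocerebrosidase (0.2 nM) with blue fluorogenic substrate (80 uM final) in citrate/phosphate pH 5.9 with 10mM sodium taurocholate, 0.01% tween-20; 40 min RT, NaOH/glycine stop; fluorescence Ex 365/Em 440; AC50 from a titration from 0.6 nM upwards.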

[19] = Cell Viability qHTS for small molecule stabilizers of the endoplasmic reticulum resident proteome (AID 1508629); details: cell viability counter-screen, 100 nM thapsigargin for final 4 h
[20] = Confirmation and Secondary Assay for Modulators of Hemoglobin Beta Chain Splicing at IVS2 654 locus (AID 910);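 further: HeLa cells stably carrying EGFP split by mutant beta-globin IVS2-654 intron; per-well total GFP intensity by laser scanning cytometry after 2-day treatment; % of control where 0% means no effect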
How it was run: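 Readout: per-well total peak green fluorescence (488 nm ex, 500–520 nm em) from objects 5–250 µm, reflecting correct splicing of an EGFP-654 reporter. Compounds were applied for 2 days at 37 °C to overnight-plated HeLa EGFP-654 cells; controls were DMSO and 500 nM IVS2-654 PNA.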

[21] = qHTS Assay for Identification of Small Molecule Agonists for Hypoxia Response Element Signaling Pathway (AID 914; active means well fitted activation curve with a large enough effect in the signal ratio, with a control signal flat, not every such curve was filed as active; the % refers to the signal ratio; further: % of control where 0% means no effect); details: ME-180 (cervical carcinoma) HRE-bla reporter, beta-lactamase ratio, CoCl2, 17 h; activation: stronger effect = higher value
How it was run: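 Read-out: CCF4 FRET ratio of 460nm to 530nm emission (excitation 405nm) after 2.5 hours at room temperature, taken from HRE-bla ME-180 cells that had been exposed to compound and EC50 CoCl2 for 17 hours.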

[22] = Confirmation and Secondary Assay for Modulators of Hemoglobin Beta Chain Splicing at IVS2 705 locus (AID 930);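 further: HeLa cells stably expressing the EGFP-705 splicing reporter; GFP fluorescence per well restored by corrected splicing of the IVS2-705 intron in EGFP; % of control where 0% means no effect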
How it was run: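 HeLa EGFP-705 reporter; 500 cells/well, o/n 37C 5% CO2; cpd 2 d; 488 ex/500-520 em laser scan; total peak GFP intensity/well. Ref: 500 nM […] antisense PNA.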

[23] = molecular target: Cytochrome P450 2C9 (Homo sapiens) (UniProt P11712); assay: qHTS Assay for Inhibitors and Substrates of Cytochrome P450 2C9 (AID 883); further: potency means the concentration at half of the fitted maximal effect; nearly all actives have a fitted effect of over 60% in size
Cytochrome P450 2C9 (Homo sapiens), sequence (P11712 whole entry, looked up): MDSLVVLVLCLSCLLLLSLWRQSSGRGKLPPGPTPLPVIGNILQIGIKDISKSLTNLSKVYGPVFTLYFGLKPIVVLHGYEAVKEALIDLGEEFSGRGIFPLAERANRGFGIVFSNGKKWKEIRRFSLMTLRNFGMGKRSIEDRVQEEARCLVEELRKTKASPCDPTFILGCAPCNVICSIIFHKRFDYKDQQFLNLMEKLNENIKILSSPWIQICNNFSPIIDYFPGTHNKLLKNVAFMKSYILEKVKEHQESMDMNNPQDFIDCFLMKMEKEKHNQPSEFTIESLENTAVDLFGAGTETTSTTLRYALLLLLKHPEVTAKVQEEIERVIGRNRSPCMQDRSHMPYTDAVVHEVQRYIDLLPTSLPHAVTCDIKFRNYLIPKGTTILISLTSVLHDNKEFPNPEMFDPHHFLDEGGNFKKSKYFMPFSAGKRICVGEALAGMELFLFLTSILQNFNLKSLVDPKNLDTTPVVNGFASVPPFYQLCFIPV
How it was run: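 Turnover of Luciferin-H (100uM, KM) by 10nM human CYP2C9 was measured over 60 min at 37C with NADPH regeneration; inhibitors and some substrates reduce luminescence. Data normalized to sulphaphenazole 57uM.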

[24] = measured here: cell count channel max response
[25] = measured here: lipid channel max response

Cc1nc2cnc(N3CCN(C)CC3)nc2n(-c2ccccc2)c1=O
active: Potency [2] 3.98 µM
7.22%: max response [9, 24]
inactive: activity change, negative = inhibition [1] -10.2% | activity change, negative = inhibition [3] -6.35% | activity, negative = inhibition [4] -7.64% | Potency [5] > 9.22 µM | Potency [6] > 46 µM | outcome [7] | Potency [8] | activity change, negative = inhibition [9] 2.71% | Potency [10] | Potency [11] | Potency [12] | Potency [13]
7.19%: max response [9, 25]

COc1ccc(CNc2ncnc3ccc(-c4cccc(C#N)c4)cc23)c(OC)c1
inactive: activity change, negative = inhibition [3] 16.5% | activity, negative = inhibition [4] -11.5% | Potency [5] > 46 µM | Potency [6] > 46 µM | outcome [7] | Potency [15] | activity change, negative = inhibition [9] -0.414% | Potency [12] | Potency [16]
-6.85%: max response [9, 24]
active: Potency [2] 3.16 µM | Potency [14] 1.58 µM | Potency [17] 28.2 µM
-11.4%: max response [9, 25]

COCCn1c(=O)c(CCc2ccccc2)nc2cnc(N3CCNCC3)nc21
inactive: Potency [18] > 11.4 µM | activity change, negative = inhibition [1] -4.91% | activity change, negative = inhibition [3] 10.2% | activity, negative = inhibition [4] -1.73% | Potency [5] > 9.22 µM | Potency [6] > 46 µM | outcome [7] | Potency [8] | Potency [13]

c1ccc(-c2cccc(N3CC4(CCNCC4)C3)c2)cc1
-10.1%: max response [9, 25]
inactive: Potency [18] > 11.4 µM | activity change, negative = inhibition [1] 14.2% | activity change, negative = inhibition [3] 6.24% | activity, negative = inhibition [4] 3.73% | Potency [6] > 46 µM | Potency [8] | activity change, negative = inhibition [9] -6.46% | max response [19] -13.3%
active: Potency [2] 12.6 µM
-7.34%: max response [9, 24]

Cc1ccccc1-c1nc(NC2CCNCC2)c2ccccc2n1
active: Potency [2] 20 µM | Potency [17] 31.6 µM
inactive: Potency [18] > 11.4 µM | activity change, negative = inhibition [1] 19.1% | activity change, negative = inhibition [3] 0.36% | activity, negative = inhibition [4] -7.16% | Potency [5] > 46 µM | Potency [6] > 46 µM | outcome [7] | Potency [8] | outcome [20] | activation [21] 12.4% | outcome [22]

O=c1c(-c2ccccc2)nc2cnc(N3CCNCC3)nc2n1Cc1cccs1
inactive: Potency [18] > 11.4 µM | Potency [5] > 9.22 µM | Potency [6] > 46 µM | Potency [8] | Potency [17]

CN(C)c1ncc2ncc(=O)n(CCc3ccccc3)c2n1
active: Potency [2] 0.794 µM | Potency [23] 6.31 µM | Potency [11] 6.31 µM | Potency [12] 5.01 µM | Potency [17] 39.8 µM
inactive: Potency [18] > 11.4 µM | activity change, negative = inhibition [1] -21.4% | activity change, negative = inhibition [3] -10.8% | activity, negative = inhibition [4] -10.8% | Potency [5] > 9.22 µM | Potency [6] > 46 µM | outcome [7] | Potency [16]

C=C1CCC[C@]2(C)C[C@H]3OC(=O)[C@H](CNCCc4ccccc4OC)C3CC12 (some centres not stated)
inactive: Potency [17] | max response [19] -12.1%

Reference: PubChem BioAssay (NCATS)
